Screening results as filed in PubChem BioAssay.
Cruzain inh Det = inhibitors of Trypanosoma cruzi cruzain with detergent; P25779; AID 1478; actives 0.43% (n = 200,000); Potency, µM, for inactives: max response, negative = inhibition, actives largely listed as inhibitors; purified cruzain, Z-FR-AMC fluorescence, 0.01% Triton;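 also: plate controls were neutral wells for no effect and buffer without enzyme for full effect; nearly all actives have a fitted effect of over 40% in size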
Target sequence (P25779 123-467 limits assumed): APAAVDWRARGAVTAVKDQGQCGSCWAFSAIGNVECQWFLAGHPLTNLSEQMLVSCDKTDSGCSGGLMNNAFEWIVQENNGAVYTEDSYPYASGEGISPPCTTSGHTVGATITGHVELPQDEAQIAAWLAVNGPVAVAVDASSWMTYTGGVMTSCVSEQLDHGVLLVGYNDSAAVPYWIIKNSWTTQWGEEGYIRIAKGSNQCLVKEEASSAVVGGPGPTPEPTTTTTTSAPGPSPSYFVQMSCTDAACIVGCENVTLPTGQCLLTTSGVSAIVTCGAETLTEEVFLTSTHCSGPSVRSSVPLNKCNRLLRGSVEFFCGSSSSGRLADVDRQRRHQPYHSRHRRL
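Cruzain (1.5 nM) preincubated 15 min at RT with compound in 100 mM sodium acetate pH 5.5, 5 mM DTT, 0.01% Triton X-100. Reaction started with 2 uM Z-FR-AMC; AMC fluorescence (ex 360/em 450 nm) change over 60 s gave rate.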
Cruzain inh noDet = inhibitors of Trypanosoma cruzi cruzain without detergent. P25779. purified cruzain, Z-FR-AMC fluorescence, no detergent. Potency, µM, for the others: max response, negative = inhibition, most hits filed as inhibitors. actives 2.3% (n = 200,000). AID 1476;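 also: plate controls were enzyme without inhibitor for no effect and buffer without enzyme for full effect; nearly all actives have a fitted effect of over 40% in size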
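Detergent-free condition (0.00005% Triton X-100) in acetate buffer pH 5.5 with DTT. 1.5 nM enzyme and compound were pre-mixed 15 min, then 2 uM Z-FR-AMC substrate added; reaction progress from fluorescence change between first and third reads (60 s).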
Active calls of the source: *; u = inconclusive. Shown are actives, neighbours in structure and some others; about 2.4% of the full set was active somewhere. Calls follow the shape of the dose curve; as a rule, active = well fitted curve in the direction sought with a large enough effect; inconclusive = small, poorly fitted or top-dose-only effect, or another doubt; inactive = no such curve, though single readings can be large; an effect the other way counts as inactive or inconclusive. Potency is read from the fitted curve at half-maximal effect.

SMILES	Cruzain inh Det	Cruzain inh noDet
CCOC(=O)C1CCN(C(c2ccccc2OC)c2c(O)cc(C)n(CCOC)c2=O)CC1 (configuration not stated)	0.6%	-7.4%
Cc1cc(C(=O)CN2C(=O)NC(C)(c3ccccc3)C2=O)c(C)n1CC1CCCO1 (configuration not stated)	-2.5%	2.7%
CCOc1ccc(OCC(=O)NCCc2nc3ccccc3[nH]2)cc1	5.01µM*	0.794µM*
CCOC(=O)c1[nH]c(C)c(CCC(=O)Nc2cccc(C(F)(F)F)c2)c1C	-4.5%	-6.6%
Nc1nc(SCC(=O)NCc2ccccc2Cl)[nH]c(=O)c1NC(=O)c1ccccc1F	3.3%	u
CCCOc1ccc(-c2nn(-c3ccccc3)cc2/C=C2\SC(N)=NC2=O)cc1C	-4.7%	12.6µM*
COc1cc(N=c2ssnc2Cl)c(OC)cc1Cl	-11.2%	25.1µM*
Cc1ccc(Cc2nc3ccccc3nc2SCC(=O)N2CCc3ccccc32)cc1	2.3%	-1.8%
CCOC(=O)c1c(NC(=O)CS(=O)(=O)c2ccc(Cl)cc2)sc2c1CCCC2	-1.4%	5.1%
Cn1nnnc1SCCNCc1cc(Br)ccc1OCc1ccccc1Cl	-7.3%	-4.3%
COc1ccc(CCNC(=O)c2ccc3c(Cl)c4c(nc3c2)CCCC4)cc1OC	-2.3%	u
Cc1cccc(OCc2nc(-c3ccc(-n4cccc4)cc3)no2)c1	2.1%	20µM*
CCOC(=O)C1=C(N)n2c(s/c(=C/c3ccco3)c2=O)=C(C(=O)OC)C1c1ccco1 (configuration not stated)	-2.3%	12.6µM*
N#CCCn1c(=O)c(-c2cc(F)cc(F)c2)nc2cnc(Oc3cccc(Cl)c3)nc21	-0.6%	-10.0%
CCOC(=O)c1cccc(NC(=O)CC2C(=O)N(c3ccc(F)cc3)C(=O)N2C(C)C)c1 (configuration not stated)	-4.4%	2.7%
COc1ccc(C(=O)N/N=C/c2sc3ccccc3c2O)cc1	-2.7%	-13.9%
CN1[C@@H]2CC[C@@H]1CC(OC(=O)[C@H](CO)c1ccccc1)C2 (some centres not stated)	1.2%	-1.7%
COc1nc(OC)nc(N2CCCCCC2)n1	-3.9%	3.6%
Cc1ccccc1NC(=O)c1c(NC(=O)C(C)Oc2cccc(Cl)c2)sc2c1CCCC2 (configuration not stated)	-1.6%	u
CCCC(=O)Nc1cccc(-c2nc3cc(C)c(C)cc3o2)c1C	0.2%	0.3%
Cc1ccc(CNC(=O)CCCn2c(=O)c3ccccc3n(CC(=O)C(C)(C)C)c2=O)cc1	-2.4%	u
Cc1cccc(-c2nc3c(cnn3-c3ccccc3)c(=O)n2-c2ccc(Cl)cc2)c1	-9.5%	u
N=C1/C(=C/c2cccn2CCOc2ccccc2)C(=O)N=C2SC=C(c3ccccc3)N12	-0.2%	6.31µM*
CC(=O)c1ccc(S(=O)(=O)Nc2ccc(-c3ccc(N4CCCCC4)nn3)cc2)cc1	-3.0%	u
CC(C)c1ccc(CNc2nc(-c3ccco3)nn2S(=O)(=O)c2ccc3ccccc3c2)cc1	0.2%	10µM*
SMILES	Cruzain inh Det	Cruzain inh noDet
Cc1ccc(-n2ncc3c(NCc4ccccc4)ncnc32)cc1	5.3%	-25.3%
CCC(=O)Nc1nonc1-c1nc2ccccc2n1Cc1ccccc1	-8.6%	1.1%
O=C(Nc1nc2ccc3ccccc3c2s1)c1ccc(N2CCCCC2)c([N+](=O)[O-])c1	-5.3%	6.31µM*
COC(=O)c1ccc(C(=O)Nc2cc(Cl)ccc2Cl)cc1NC(=O)c1ccc(N(C)C)cc1	-4.8%	3.16µM*
Cc1cc(N2C(=O)C(O)=C(C(=O)c3ccc(C)o3)C2c2cccs2)no1 (configuration not stated)	3.2%	-8.1%
COC(=O)Nc1nnc(/C=C/c2ccc(OC)cc2)s1	3.8%	-10.5%
Cc1ccccc1Nc1c(-c2ccc(O)cc2)nc2c(C)cccn12	-12.4%	2.0%
CCc1cc2c(=O)c(-c3cnn(-c4ccccc4)c3)c(C)oc2cc1OCC(=O)Nc1cccc(C)c1	-1.8%	u
CCc1ccc2occ(CC(=O)N(Cc3ccccc3)C3CCS(=O)(=O)C3)c2c1 (configuration not stated)	-7.8%	u
COC(=O)c1n[nH]c2ccccc12	-3.4%	13.9%
CCOC(=O)c1c(S(=O)(=O)N2CCC(C(=O)Nc3ccc(OCC)cc3)CC2)c(C)n(C)c1C	5.1%	-8.9%
COc1ccc2nc(NC(=O)CCc3nc(-c4ccccc4F)no3)sc2c1	0.4%	7.94µM*
Cc1c(C(=O)Nc2c(F)cccc2F)sc2ncn(Cc3ccccc3F)c(=O)c12	-2.8%	-2.3%
Cc1ccccc1N1CC(c2nc3ccccc3n2Cc2ccc(Br)cc2)CC1=O (configuration not stated)	-2.7%	4.8%
CCCN1CCCc2cc(CN(CCCN3CCOCC3)C(=O)Nc3ccc(Cl)c(Cl)c3)ccc21	-5.8%	5.9%
O=C(CCCN1C(=O)/C(=C/c2cccs2)SC1=S)NNC(=O)c1ccccc1O	-4.1%	-12.5%
CC(Sc1nnc(NCc2ccccc2)s1)C(=O)Nc1ccc2c(c1)C(=O)c1ccccc1C2=O (configuration not stated)	-9.1%	31.6µM*
CCOC(=O)c1[nH]c2c(c1Cc1ccccc1)C(=O)CC(c1ccc(C(C)(C)C)cc1)C2 (configuration not stated)	-3.6%	10µM*
Cc1cccc(C2=NN(c3ccc(Br)cc3)[C@@H](C(=O)N3CCOC3=O)[C@@H]2c2ccc(Cl)cc2)c1	3.0%	8.91µM*
O=C(c1ccccc1)c1nc2ccccc2n(CCCn2c(=O)c(C(=O)c3ccccc3)nc3ccccc32)c1=O	-0.6%	10µM*
O=C1N=C(N2CCOCC2)S/C1=C\c1ccc(-c2ccccc2Cl)o1	-27.3%	31.6µM*
Cc1cccc(C(=O)O/N=C(\N)c2ccc(Br)cc2)c1	0.2%	3.1%
CC1=C(C(=O)Nc2ccccc2C)C(c2ccccn2)n2nc(SCc3ccccc3F)nc2N1 (configuration not stated)	2.4%	2.2%
Cc1ccc(S(=O)(=O)NC(CC(N)=O)C(=O)O)cc1 (configuration not stated)	4.2%	1.3%
COc1ccc(-c2c(C#N)c(SCC(=O)Nc3cccc(Cl)c3)nc(C)c2C(=O)Nc2ccccc2)cc1OC	-11.1%	u
SMILES	Cruzain inh Det	Cruzain inh noDet
CCCn1c(=O)c2sccc2n2c(CCCC(=O)NCCOC)nnc12	-1.6%	6.4%
COCCn1c(=O)c(-c2cc(F)cc(F)c2)nc2cnc(Oc3ccc(OC)cc3)nc21	-0.4%	7.7%
CNC(=O)NC(=O)C(C)OC(=O)c1c2c(nc3ccccc13)/C(=C/c1cccs1)CC2 (configuration not stated)	-10.3%	2.1%
COc1ccc(Cl)cc1NC(=O)Cn1cc2c(n1)CCC(C)C2 (configuration not stated)	-9.6%	-11.2%
Cc1cc(C(=O)NCC(=O)OC(C(=O)Nc2cc(C(F)(F)F)ccc2Cl)c2ccccc2)ccc1[N+](=O)[O-] (configuration not stated)	4.47µM*	31.6µM*
COC(=O)c1ccc(NC(=O)CSc2cn(CC(=O)N3CCCCC3)c3ccccc23)cc1	-5.5%	0.3%
CCc1nc(Nc2ccc(F)c(Cl)c2)c2c3c(sc2n1)CCCC3	-3.5%	14.7%
CCc1nnc(SC(CC)C(=O)NCCOC)c2cc3occc3n12 (configuration not stated)	-22.9%	u
Cc1sc2ncn(CC(=O)Nc3cccc(C(F)(F)F)c3)c(=O)c2c1S(=O)(=O)N1CCN(C)CC1	-0.2%	14.4%
